Source: PubChem BioAssay (EPA / NIEHS)
Results filed as inconclusive are left out. Active and inactive are the calls of the source. How the source made its calls: active means hit-call score of the fitted dose curve at least 0.9, where 1 is the maximum; inconclusive means response in the unintended direction; inactive means score below 0.9.

Columns and labels:
[1] = molecular target: human Constitutive Androstane Receptor (CAR), NR1I3 (gene 9970) (UniProt Q14994); experiment: NVS_NR_hCAR_Antagonist: NovaScreen (NVS) Nuclear Receptor Binding Assay for human Constitutive Androstane Receptor Antagonism (CAR) (AID 2283344)
Sequence of human Constitutive Androstane Receptor (CAR), NR1I3 (gene 9970) (Q14994 whole entry, looked up): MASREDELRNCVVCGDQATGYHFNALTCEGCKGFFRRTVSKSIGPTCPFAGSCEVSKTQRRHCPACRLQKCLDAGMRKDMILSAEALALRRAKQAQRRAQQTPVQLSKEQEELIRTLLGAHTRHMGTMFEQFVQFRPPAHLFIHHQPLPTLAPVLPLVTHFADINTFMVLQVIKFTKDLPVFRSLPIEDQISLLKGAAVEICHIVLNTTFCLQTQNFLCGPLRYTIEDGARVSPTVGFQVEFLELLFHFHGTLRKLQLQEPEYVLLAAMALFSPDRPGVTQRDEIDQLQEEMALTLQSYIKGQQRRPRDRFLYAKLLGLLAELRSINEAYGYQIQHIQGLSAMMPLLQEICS
How it was run: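 Single 25 uM duplicate primary screen, with concentration-series follow-up on actives. Cell-free binding format run in antagonist mode, TR-FRET signal taken 1 h post-dose; activity is signal loss relative to DMSO.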

[2] = molecular target: bovine Estrogen Receptor (ER), ESR1 (gene 407238) (UniProt P49884); experiment: NVS_NR_bER: NovaScreen (NVS) Nuclear Receptor Binding Assay for bovine Estrogen Receptor (ER) (AID 2283345);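 further: actives lower the bound radioligand count which means they displace the ER ligand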
Sequence of bovine Estrogen Receptor (ER), ESR1 (gene 407238) (P49884 whole entry, looked up): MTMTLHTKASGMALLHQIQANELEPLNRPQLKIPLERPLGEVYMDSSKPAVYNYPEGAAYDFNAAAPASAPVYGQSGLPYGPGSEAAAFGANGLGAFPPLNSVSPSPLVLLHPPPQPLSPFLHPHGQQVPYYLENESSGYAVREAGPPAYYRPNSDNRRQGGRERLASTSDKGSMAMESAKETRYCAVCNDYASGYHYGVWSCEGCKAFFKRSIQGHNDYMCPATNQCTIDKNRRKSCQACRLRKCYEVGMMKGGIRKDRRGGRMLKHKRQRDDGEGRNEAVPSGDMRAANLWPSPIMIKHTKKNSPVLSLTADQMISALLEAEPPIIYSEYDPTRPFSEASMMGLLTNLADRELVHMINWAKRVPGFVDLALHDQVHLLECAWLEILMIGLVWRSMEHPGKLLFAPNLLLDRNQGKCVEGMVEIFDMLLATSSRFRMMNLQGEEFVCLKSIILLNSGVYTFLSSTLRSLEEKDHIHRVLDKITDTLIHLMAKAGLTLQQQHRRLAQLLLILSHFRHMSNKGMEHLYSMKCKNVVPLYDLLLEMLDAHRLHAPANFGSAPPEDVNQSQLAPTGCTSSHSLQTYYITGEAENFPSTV
How it was run: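 Displacement of a radioligand from estrogen receptor in bovine uterine membrane preparations; scintillation signal taken at 18 hours, DMSO as baseline. Single-concentration duplicates (25 uM) preceded concentration-response follow-up of actives.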

[3] = molecular target: Retinoic acid receptor alpha (Homo sapiens) (UniProt P10276); experiment: NVS_NR_hRAR_Antagonist: NovaScreen (NVS) Nuclear Receptor Binding Assay for human Retinoic Acid Alpha Receptor Antagonism (RAR) (AID 2283358)
Sequence of Retinoic acid receptor alpha (Homo sapiens) (P10276 whole entry, looked up): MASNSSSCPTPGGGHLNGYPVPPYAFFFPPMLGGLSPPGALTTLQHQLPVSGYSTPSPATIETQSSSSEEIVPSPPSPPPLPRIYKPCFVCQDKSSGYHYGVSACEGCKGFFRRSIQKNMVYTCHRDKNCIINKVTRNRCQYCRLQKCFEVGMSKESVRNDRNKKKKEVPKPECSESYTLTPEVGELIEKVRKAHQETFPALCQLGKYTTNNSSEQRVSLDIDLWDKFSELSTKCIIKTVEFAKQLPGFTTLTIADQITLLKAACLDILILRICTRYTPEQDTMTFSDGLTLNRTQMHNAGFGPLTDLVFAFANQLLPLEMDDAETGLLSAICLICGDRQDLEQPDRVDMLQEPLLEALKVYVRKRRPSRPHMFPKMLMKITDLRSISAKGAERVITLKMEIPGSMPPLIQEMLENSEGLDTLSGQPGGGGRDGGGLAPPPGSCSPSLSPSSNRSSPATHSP
How it was run: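 Read-out: time-resolved FRET binding signal, 2 h post-dose, cell-free extracted protein. Antagonism scored as signal loss versus DMSO negative control. Primary single-concentration screen at 25 uM in duplicate; concentration series for actives.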

[4] = molecular target: Estrogen receptor beta (Homo sapiens) (UniProt Q92731); experiment: OT_ER_ERbERb_0480: Odyssey Thera (OT) 8-hour HEK293T Protein-Complementation Assay for Estrogen Receptor-beta/-beta Homodimer (AID 2283357);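 further: active means signal gain over DMSO baseline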
Sequence of Estrogen receptor beta (Homo sapiens) (Q92731 whole entry, looked up, the tested form may be a part): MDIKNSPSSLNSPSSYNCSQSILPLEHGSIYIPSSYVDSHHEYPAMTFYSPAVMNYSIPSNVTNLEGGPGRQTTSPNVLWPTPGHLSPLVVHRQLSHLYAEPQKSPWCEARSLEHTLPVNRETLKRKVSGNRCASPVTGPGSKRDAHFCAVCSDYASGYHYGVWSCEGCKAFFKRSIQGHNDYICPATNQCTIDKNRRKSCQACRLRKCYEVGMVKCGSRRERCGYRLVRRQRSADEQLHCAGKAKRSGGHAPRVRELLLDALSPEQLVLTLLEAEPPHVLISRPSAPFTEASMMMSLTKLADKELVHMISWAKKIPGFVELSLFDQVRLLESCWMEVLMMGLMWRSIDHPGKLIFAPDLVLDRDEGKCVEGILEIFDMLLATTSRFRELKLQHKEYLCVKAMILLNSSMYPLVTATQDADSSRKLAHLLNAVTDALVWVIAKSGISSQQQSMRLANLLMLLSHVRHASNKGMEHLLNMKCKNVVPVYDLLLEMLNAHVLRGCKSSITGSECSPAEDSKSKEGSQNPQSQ
How it was run: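 Homodimerization of ER-beta LBD measured by protein-fragment complementation in HEK293T; 8 h dosing; fixed, Draq5 counterstain; fluorescence intensity gain over DMSO baseline, positive fitting direction; laser scanning cytometry.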

[5] = molecular target: Estrogen receptor (Homo sapiens) (UniProt P03372); experiment: OT_ER_ERaERa_1440: Odyssey Thera (OT) 24-hour HEK293T Protein-Complementation Assay for Estrogen Receptor-alpha/-alpha Homodimer (AID 2283349);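 further: hits raise fluorescence above DMSO for agonists and antagonists alike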
Sequence of Estrogen receptor (Homo sapiens) (P03372 whole entry, looked up, the tested form may be a part): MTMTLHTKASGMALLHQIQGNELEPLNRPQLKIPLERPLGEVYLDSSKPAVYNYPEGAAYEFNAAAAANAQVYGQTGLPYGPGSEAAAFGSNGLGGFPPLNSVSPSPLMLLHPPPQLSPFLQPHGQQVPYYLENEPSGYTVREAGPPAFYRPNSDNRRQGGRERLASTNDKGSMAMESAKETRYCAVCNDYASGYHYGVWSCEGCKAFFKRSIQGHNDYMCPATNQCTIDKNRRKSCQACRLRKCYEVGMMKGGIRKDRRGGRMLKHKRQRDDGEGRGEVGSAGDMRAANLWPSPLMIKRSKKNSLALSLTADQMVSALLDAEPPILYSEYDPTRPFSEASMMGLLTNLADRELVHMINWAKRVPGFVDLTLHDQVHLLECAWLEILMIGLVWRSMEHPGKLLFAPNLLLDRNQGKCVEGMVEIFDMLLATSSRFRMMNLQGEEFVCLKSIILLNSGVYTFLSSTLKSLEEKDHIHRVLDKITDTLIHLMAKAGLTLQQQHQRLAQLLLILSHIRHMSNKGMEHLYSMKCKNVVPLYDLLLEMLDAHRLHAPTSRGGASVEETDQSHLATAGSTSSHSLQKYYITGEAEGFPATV
How it was run: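 Cells (HEK293T) carrying the fragment-tagged ERα LBD (aa 310-547) pair are treated with chemical for 24 hours. Nuclear and/or cytoplasmic fluorescence is then quantified on a laser scanning cytometer. Activity is scored as signal gain against DMSO.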

[6] = molecular target: T1, Estrogen receptor (Homo sapiens) + Estrogen receptor beta (Homo sapiens) (UniProt P03372+Q92731); experiment: OT_ER_ERaERb_0480: Odyssey Thera (OT) 8-hour HEK293T Protein-Complementation Assay for Estrogen Receptor-alpha/-beta Heterodimer (AID 2283352)
T1 sequence (P03372 whole entry, looked up): as the sequence (P03372 whole entry, looked up, the tested form may be a part) above
T1 sequence (Q92731 whole entry, looked up): as the sequence (Q92731 whole entry, looked up, the tested form may be a part) above
How it was run: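 Compound added to HEK293T cells carrying split-reporter-tagged ER-alpha and ER-beta LBDs, incubated 8 hours, then imaged by laser scanning cytometer. Signal rise in nucleus, or nucleus and cytoplasm, over vehicle was fitted in the positive direction.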

[7] = molecular target: T1, Estrogen receptor (Homo sapiens) + Estrogen receptor beta (Homo sapiens); experiment: OT_ER_ERaERb_1440: Odyssey Thera (OT) 24-hour HEK293T Protein-Complementation Assay for Estrogen Receptor-alpha/-beta Homodimer (AID 2283356);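 further: heteromer of ER alpha and ER beta binding domains; hits raise reporter fluorescence and both agonists and antagonists give an increase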
How it was run: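 Stable HEK293T PCA line, ERα LBD 310-547 + ERβ LBD 263-489 fused to reporter fragments; 24 h treatment; fluorescence read by laser scanning cytometry; positive fitting direction relative to DMSO.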

[8] = molecular target: Androgen Receptor/SRC-1 Co-activator, AR (gene 367) (UniProt P10275); experiment: OT_AR_ARSRC1_0960: Odyssey Thera (OT) 16-hour HEK293T Protein-Complementation Assay for Androgen Receptor/SRC-1 Co-activator (AID 2283353);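 further: actives raise the signal above DMSO so potency reflects increased AR and SRC-1 complex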
Sequence of Androgen Receptor/SRC-1 Co-activator, AR (gene 367) (P10275 whole entry, looked up, the tested form may be a part): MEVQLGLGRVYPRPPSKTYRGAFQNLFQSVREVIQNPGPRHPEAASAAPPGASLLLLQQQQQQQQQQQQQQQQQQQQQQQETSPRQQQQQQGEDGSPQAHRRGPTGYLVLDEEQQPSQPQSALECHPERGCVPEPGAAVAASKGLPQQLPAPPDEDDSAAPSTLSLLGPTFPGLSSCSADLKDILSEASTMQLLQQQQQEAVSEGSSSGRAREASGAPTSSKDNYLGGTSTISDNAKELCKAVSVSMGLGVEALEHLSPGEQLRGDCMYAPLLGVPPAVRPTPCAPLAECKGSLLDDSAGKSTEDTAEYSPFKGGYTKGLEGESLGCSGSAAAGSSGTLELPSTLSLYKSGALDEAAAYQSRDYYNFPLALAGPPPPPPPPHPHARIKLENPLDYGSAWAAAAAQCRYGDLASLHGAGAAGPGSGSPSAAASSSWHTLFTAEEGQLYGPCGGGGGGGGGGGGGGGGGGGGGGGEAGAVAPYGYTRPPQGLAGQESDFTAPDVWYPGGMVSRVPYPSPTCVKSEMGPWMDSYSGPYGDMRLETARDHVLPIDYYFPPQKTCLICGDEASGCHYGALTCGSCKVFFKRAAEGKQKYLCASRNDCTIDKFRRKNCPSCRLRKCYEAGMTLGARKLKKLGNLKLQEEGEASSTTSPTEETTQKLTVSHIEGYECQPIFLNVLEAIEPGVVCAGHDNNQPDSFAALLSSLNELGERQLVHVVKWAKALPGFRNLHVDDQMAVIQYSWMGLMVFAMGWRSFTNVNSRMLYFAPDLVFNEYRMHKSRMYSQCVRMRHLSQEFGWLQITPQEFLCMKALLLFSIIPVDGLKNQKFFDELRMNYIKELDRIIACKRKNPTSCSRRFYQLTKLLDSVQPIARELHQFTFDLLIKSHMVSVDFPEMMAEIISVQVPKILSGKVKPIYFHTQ
How it was run: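 Sixteen-hour cell assay: Venus halves fused to AR and SRC-1 in HEK293T report binding. Images at 488/635 nm give an N/C ratio in the 488 nm channel over ≥400 cells, analysed as signal increase over DMSO.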

[9] = molecular target: Androgen Receptor/SRC-1 Co-activator, AR (gene 367) (UniProt P10275); experiment: OT_AR_ARSRC1_0480: Odyssey Thera (OT) 8-hour HEK293T Protein-Complementation Assay for Androgen Receptor/SRC-1 Co-activator (AID 2283354);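 further: hits raise the complementation signal above DMSO so AC50 marks enhancers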
How it was run: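 Split-Venus PCA, stable HEK293T, AR/SRC-1 fusions; 8 h exposure. Readout: 488nm N/C fluorescence ratio, ≥400 cells/image; fitted upward vs DMSO baseline.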

[10] = molecular target: Bile acid receptor (Homo sapiens) (UniProt Q96RI1); experiment: NVS_NR_hFXR_Antagonist: NovaScreen (NVS) Nuclear Receptor Binding Assay for human Farnesoid X Receptor Antagonism (FXR) (AID 2283350)
Sequence of Bile acid receptor (Homo sapiens) (Q96RI1 whole entry, looked up): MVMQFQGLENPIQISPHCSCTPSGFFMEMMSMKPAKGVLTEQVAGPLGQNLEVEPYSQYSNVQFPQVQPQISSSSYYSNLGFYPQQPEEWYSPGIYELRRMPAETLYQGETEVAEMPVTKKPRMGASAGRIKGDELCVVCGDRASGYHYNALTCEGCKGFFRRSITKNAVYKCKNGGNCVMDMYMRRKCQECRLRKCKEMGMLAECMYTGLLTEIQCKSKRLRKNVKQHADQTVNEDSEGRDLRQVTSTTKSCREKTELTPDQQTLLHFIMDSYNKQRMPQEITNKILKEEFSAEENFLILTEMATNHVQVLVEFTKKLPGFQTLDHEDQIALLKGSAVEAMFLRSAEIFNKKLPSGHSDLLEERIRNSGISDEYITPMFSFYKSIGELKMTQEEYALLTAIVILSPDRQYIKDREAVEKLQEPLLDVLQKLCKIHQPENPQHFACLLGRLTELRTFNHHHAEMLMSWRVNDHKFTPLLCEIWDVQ
How it was run: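 Antagonist-format time-resolved FRET binding assay with extracted human receptor protein, read 1 hour after compound addition. Compounds first screened at 25 uM in duplicate, then actives tested in concentration series, with loss of signal relative to DMSO.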

Which outcome [1] does the source give for `CN(C)c1ccc(N=NS(=O)(=O)O)cc1` here?
The outcome was “inactive”.

Which outcome [1] does the source give for `CC(C)=CCC/C(C)=C\CO` here?
The outcome was “inactive”.

With `C=CCCCCCCCCC(=O)O` as the compound, how does the outcome [2] read?
Its outcome is “inactive”.

Which outcome [3] does the source give for `O=C(O)c1cccc(Oc2ccccc2)c1` here?
Its outcome is “inactive”.

How did the outcome [4] turn out when `C1=CCCC=CCCC=CCC1` was run?
Its outcome is “inactive”.

How did the outcome [4] turn out when `CCOCCOCCOCCO` was run?
Its outcome is “inactive”.

With `CCOC(=O)CC(CC(=O)OCC)(OC(C)=O)C(=O)OCC` as the compound, how does the outcome [4] read?
The outcome was “inactive”.

What does the source list for `COC(=O)c1ccccc1O`?
outcome [5]: inactive; outcome [6]: inactive; outcome [7]: inactive; outcome [4]: inactive

How did the outcome [4] turn out when `NC(=O)NO` was run?
The outcome was “inactive”.

With `Cc1c(-c2cccnc2)c2ccccc2n1CCCCC(=O)O` as the compound, how does the outcome [4] read?
The outcome was “inactive”.

For `CC(C)(O)c1coc(S(=O)(=O)NC(=O)Nc2c3c(cc4c2CCC4)CCC3)c1`, which outcome [4] is on record?
The outcome was “inactive”.

For `O=C1CCC(N2C(=O)c3ccccc3C2=O)C(=O)N1` (configuration not stated), which outcome [4] is on record?
The outcome was “inactive”.

How did the outcome [4] turn out when `COCCOCCOCCOC` was run?
Its outcome is “inactive”.

How did the outcome [8] turn out when `Cc1ccc(O)cc1` was run?
Its outcome is “inactive”.

And the outcome [9]?
The outcome was “inactive”.

And the outcome [4]?
Its outcome is “inactive”.

Which AC50 [10] does the source give for `CC(C)c1cccc(C(C)C)c1N1C(=O)c2ccc(O)cc2C1=O` here?
The AC50 was 41.1 µM (active).

Which outcome [8] does the source give for `CC1(C)C(=O)N(Br)C(=O)N1Br` here?
Its outcome is “inactive”.

What about the outcome [9] of the same compound?
The outcome was “inactive”.

What about the outcome [4] of the same compound?
The outcome was “inactive”.

How did the outcome [4] turn out when `Clc1nc(Cl)c(Cl)c(Cl)c1Cl` was run?
Its outcome is “inactive”.

For `CCCCC(CC)COC(=O)c1ccc(C(=O)OCC(CC)CCCC)cc1` (configuration not stated), which outcome [8] is on record?
The outcome was “inactive”.

And the outcome [9]?
The outcome was “inactive”.

What does the source list for `CCCC(=O)OCC`?
outcome [5]: inactive; outcome [6]: inactive; outcome [7]: inactive; outcome [4]: inactive

For `C1N2CN3CN1CN(C2)C3`, which outcome [8] is on record?
The outcome was “inactive”.

And the outcome [4]?
Its outcome is “inactive”.

Which outcome [4] does the source give for `CC[C@H]1OC(=O)[C@H](C)[C@@H](O[C@H]2C[C@@](C)(OC)[C@@H](O)[C@H](C)O2)[C@H](C)[C@@H](O[C@@H]2O[C@H](C)C[C@H](N(C)C)[C@H]2O)[C@](C)(O)C[C@@H](C)C(=O)[C@H](C)[C@@H](O)[C@]1(C)O` here?
The outcome was “inactive”.

With `CC(C)CCCCCCOC(=O)c1ccc(C(=O)OCCCCCCC(C)C)c(C(=O)OCCCCCCC(C)C)c1` as the compound, how does the outcome [4] read?
Its outcome is “inactive”.

How did the outcome [4] turn out when `CC(C)CC(C)(O)C#CC(C)(O)CC(C)C` (configuration not stated) was run?
The outcome was “inactive”.

`On1ccccc1=S` was tested. Which outcome [4] did it give?
The outcome was “inactive”.

Which outcome [4] does the source give for `CC(=O)OCCC(C)C` here?
Its outcome is “inactive”.

How did the outcome [4] turn out when `CNCc1ccc(NC(=O)c2c[nH]c3c2C(=O)CCC3)cc1` was run?
The outcome was “inactive”.

With `O=C1OC(=O)C2C3C=CC(C3)C12` (configuration not stated) as the compound, how does the outcome [4] read?
The outcome was “inactive”.

What about the outcome [3] of the same compound?
Its outcome is “inactive”.

With `O=C1CCCCCN1` as the compound, how does the outcome [4] read?
The outcome was “inactive”.

How did the outcome [4] turn out when `COc1ccc(/C=C/S(=O)(=O)NC(=O)c2ccc(C)cc2Cl)cc1` was run?
The outcome was “inactive”.

For `CC(O)CN(CCN(CC(C)O)CC(C)O)CC(C)O` (configuration not stated), which outcome [4] is on record?
Its outcome is “inactive”.

With `CN(C)c1ccc(Cc2ccc(N(C)C)cc2)cc1` as the compound, how does the outcome [4] read?
Its outcome is “inactive”.

What does the source list for `CCNc1ccccc1`?
outcome [8]: inactive; outcome [9]: inactive; outcome [4]: inactive
